Test results published in article PMC7862700, “An all-to-all approach to the identification of sequence-specific readers for epigenetic DNA modifications on cytosine”.

What was measured:
Assay in all cases: DAPPL (digital affinity profiling via proximity ligation, sequencing); 10 mM Tris-HCl pH 7.5, 50 mM NaCl, 1 mM DTT, 4% glycerol, room temperature, 30 min; GST-TFs on glutathione beads, 16-mer random dsDNA library, 0.1% formaldehyde crosslink after washing; high values mean tight binding
Conditions in all cases: protein: recombinant; tags: N-terminal GST; dsDNA, one strand shown
FLI1 = target: T1, FLI1 (Homo sapiens, UniProt Q01543 1-452)
T1 sequence: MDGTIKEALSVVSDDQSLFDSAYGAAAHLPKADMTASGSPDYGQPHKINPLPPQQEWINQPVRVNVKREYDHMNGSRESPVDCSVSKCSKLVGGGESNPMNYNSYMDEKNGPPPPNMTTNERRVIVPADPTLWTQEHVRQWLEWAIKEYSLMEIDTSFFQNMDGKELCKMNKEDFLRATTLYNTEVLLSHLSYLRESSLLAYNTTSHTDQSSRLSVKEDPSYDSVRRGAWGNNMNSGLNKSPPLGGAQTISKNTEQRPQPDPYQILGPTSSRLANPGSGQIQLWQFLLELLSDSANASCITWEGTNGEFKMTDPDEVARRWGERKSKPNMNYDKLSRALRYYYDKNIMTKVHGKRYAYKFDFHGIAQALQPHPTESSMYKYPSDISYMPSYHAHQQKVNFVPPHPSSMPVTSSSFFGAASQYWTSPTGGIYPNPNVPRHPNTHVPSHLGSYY
Method in brief: (§1)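 Human transcription factors were made in yeast as GST fusions, captured on glutathione beads and barcoded with DNA. With a tag-only sample included, the pool was incubated with 200 nmole of a random double-stranded 16-mer DNA library in Tris/NaCl/DTT/glycerol buffer at room temperature for 30 min, then crosslinked with 0.1% formaldehyde after washing, ligated by proximity, amplified and sequenced. For binding signal, each hexamer's read frequency for a factor is divided by its frequency for the tag-only sample.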

ELK1 = target: T2, ELK1 (Homo sapiens, UniProt P19419 1-428)
T2 sequence: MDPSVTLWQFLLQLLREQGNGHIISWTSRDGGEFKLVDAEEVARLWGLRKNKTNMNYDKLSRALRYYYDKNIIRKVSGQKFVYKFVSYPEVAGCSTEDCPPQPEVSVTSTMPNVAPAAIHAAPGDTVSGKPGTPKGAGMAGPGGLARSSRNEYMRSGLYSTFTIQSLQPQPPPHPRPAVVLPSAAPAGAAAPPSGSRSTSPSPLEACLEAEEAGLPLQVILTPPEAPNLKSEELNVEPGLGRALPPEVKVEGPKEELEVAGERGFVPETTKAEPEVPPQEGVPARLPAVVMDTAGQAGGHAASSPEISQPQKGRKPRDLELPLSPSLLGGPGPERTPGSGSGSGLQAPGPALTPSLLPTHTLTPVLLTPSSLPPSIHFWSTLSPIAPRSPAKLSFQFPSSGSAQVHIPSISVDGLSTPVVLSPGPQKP
Method in brief: as §1

GABPA = target: T3, GABPA (Homo sapiens, UniProt Q06546 1-454)
T3 sequence: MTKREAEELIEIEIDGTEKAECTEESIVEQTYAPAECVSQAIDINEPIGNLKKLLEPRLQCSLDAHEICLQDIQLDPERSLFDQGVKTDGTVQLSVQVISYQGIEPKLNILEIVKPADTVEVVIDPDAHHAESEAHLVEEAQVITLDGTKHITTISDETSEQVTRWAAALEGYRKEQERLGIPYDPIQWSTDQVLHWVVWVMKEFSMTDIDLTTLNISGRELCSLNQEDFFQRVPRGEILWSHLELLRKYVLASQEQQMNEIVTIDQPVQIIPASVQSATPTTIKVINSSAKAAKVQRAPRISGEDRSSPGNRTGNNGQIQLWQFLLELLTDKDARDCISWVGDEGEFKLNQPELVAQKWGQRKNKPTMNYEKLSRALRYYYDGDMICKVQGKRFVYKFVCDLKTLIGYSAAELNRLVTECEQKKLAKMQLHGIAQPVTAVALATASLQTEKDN
Method in brief: as §1

ELF1 = ELF1 (Homo sapiens, UniProt P32519 1-619)
ELF1, sequence (P32519 whole entry): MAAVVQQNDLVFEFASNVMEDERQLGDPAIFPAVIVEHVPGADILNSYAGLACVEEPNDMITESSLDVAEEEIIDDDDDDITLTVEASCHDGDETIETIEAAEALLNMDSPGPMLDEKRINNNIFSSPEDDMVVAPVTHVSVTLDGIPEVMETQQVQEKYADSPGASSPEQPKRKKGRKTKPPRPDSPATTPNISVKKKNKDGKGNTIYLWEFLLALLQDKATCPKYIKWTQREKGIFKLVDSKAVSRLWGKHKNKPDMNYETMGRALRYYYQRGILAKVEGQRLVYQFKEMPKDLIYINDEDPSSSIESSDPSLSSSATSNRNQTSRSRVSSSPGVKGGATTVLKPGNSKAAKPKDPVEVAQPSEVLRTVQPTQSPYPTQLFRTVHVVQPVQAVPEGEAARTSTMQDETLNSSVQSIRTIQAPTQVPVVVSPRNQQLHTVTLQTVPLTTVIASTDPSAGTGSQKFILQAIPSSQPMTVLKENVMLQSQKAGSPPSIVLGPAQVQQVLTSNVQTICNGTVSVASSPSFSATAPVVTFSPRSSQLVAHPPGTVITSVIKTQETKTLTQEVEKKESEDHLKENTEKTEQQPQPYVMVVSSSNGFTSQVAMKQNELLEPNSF
Method in brief: as §1

EHF = target: T4, EHF (Homo sapiens, UniProt Q9NZC4 1-300)
T4 sequence: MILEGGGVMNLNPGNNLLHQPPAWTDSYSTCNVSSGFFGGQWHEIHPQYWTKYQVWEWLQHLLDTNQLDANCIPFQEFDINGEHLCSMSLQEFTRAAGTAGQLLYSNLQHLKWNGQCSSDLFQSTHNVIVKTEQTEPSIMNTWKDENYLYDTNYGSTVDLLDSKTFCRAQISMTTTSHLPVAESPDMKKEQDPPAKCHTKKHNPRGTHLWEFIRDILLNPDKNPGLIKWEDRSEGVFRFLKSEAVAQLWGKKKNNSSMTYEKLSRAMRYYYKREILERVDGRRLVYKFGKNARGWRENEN
Method in brief: as §1

SPI1 = SPI1 (Homo sapiens, UniProt P17947 1-270)
Method in brief: as §1

SPIB = SPIB (Homo sapiens, UniProt Q01892 1-262)
SPIB, sequence (Q01892 whole entry): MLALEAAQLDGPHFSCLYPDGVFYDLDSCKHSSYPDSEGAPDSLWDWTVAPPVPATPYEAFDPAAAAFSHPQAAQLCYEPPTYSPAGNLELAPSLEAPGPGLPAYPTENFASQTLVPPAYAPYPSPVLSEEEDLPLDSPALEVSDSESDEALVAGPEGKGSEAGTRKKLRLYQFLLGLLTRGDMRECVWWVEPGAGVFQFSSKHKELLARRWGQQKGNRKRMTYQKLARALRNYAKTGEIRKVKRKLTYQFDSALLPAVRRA
Method in brief: as §1

ELK3 = target: T5, ELK3 (Homo sapiens, UniProt P41970 1-407)
T5 sequence: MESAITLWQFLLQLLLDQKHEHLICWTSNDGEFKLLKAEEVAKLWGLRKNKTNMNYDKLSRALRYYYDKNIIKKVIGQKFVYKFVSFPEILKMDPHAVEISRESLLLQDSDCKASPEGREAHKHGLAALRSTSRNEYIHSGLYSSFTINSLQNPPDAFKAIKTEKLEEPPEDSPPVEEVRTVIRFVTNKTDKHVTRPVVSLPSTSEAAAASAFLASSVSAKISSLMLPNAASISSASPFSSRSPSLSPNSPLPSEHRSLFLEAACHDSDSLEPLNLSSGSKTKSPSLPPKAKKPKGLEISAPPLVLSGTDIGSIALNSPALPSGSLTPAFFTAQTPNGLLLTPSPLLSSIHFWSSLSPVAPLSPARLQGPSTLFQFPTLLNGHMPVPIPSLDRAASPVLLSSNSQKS
Method in brief: as §1

FEV = target: T6, FEV (Homo sapiens, UniProt Q99581 1-238)
T6 sequence: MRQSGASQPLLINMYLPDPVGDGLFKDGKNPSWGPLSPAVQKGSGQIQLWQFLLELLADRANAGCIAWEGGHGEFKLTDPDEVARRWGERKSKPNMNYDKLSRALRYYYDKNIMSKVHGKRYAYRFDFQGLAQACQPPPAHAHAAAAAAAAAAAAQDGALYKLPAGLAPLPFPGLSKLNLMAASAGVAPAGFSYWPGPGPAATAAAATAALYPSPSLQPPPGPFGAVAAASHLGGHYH
Method in brief: as §1

ETV5 = ETV5 (Homo sapiens, UniProt P41161 1-510)
ETV5, sequence (P41161 whole entry): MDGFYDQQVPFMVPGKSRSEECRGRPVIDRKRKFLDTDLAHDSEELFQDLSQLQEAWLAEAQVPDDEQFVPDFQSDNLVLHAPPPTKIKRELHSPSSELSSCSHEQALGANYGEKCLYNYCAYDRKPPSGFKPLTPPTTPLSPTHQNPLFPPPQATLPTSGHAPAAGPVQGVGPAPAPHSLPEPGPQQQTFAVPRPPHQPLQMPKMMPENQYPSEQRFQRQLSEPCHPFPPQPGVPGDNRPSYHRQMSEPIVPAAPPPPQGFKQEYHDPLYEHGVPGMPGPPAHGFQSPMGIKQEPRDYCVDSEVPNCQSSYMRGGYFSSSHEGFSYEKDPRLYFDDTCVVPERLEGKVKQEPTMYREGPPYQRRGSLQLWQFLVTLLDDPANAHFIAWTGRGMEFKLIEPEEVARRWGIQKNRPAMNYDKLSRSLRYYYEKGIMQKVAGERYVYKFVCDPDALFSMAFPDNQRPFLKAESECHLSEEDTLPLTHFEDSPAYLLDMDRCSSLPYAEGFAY
Method in brief: as §1

SPIC = target: T7, SPIC (Homo sapiens, UniProt Q8N5J4 1-248)
T7 sequence: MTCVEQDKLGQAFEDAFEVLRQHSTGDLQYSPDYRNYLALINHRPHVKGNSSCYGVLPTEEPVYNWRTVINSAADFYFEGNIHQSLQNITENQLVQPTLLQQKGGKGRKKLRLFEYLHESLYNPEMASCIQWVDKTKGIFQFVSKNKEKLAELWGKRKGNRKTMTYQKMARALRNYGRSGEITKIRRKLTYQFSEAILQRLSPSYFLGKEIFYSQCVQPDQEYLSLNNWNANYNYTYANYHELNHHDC
Method in brief: as §1

ELF4 = ELF4 (Homo sapiens, UniProt Q99607 1-663)
ELF4, sequence (Q99607 whole entry): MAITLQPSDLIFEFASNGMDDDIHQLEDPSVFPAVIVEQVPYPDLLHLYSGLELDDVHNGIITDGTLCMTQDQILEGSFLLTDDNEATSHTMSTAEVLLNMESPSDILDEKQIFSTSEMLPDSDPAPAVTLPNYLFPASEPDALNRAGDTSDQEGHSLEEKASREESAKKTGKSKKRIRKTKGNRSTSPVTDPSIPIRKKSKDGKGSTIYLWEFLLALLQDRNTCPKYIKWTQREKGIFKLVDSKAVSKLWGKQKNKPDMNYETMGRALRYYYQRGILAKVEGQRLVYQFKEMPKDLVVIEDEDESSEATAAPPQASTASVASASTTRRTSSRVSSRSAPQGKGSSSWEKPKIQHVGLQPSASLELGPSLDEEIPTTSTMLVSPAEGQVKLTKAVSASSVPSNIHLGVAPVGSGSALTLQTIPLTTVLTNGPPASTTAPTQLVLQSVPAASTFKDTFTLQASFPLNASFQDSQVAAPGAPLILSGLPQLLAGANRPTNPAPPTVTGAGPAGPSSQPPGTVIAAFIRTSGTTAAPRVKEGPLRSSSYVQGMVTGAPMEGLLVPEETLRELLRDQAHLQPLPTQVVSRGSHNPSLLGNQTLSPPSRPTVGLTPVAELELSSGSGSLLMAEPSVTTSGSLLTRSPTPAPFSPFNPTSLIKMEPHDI
Method in brief: as §1

ELK4 = target: T8, ELK4 (Homo sapiens, UniProt P28324-2 1-405)
T8 sequence: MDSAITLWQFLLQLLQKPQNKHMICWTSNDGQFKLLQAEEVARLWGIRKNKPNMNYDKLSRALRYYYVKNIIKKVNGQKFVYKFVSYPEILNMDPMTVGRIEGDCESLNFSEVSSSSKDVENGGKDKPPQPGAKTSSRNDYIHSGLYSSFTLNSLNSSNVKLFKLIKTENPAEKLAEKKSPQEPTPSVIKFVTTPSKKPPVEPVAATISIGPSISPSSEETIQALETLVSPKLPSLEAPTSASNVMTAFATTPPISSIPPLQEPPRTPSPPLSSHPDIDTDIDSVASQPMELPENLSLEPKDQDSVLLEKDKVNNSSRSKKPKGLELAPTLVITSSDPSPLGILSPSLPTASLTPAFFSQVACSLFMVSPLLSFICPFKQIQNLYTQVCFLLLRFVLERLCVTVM
Method in brief: as §1

ETV2 = target: T9, ETV2 (Homo sapiens, UniProt O00321 1-342)
T9 sequence: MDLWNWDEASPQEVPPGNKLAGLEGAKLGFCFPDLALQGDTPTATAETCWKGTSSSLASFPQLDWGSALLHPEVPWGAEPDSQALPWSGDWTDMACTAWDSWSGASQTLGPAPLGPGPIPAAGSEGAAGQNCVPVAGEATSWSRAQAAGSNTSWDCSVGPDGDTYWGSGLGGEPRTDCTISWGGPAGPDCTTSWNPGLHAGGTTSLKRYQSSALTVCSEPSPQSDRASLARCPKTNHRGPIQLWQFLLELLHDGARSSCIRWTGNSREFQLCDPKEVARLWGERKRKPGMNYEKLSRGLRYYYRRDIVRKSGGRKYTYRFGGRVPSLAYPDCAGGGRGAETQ
Method in brief: as §1

ELF3 = target: T10, ELF3 (Homo sapiens, UniProt P78545 1-371)
T10 sequence: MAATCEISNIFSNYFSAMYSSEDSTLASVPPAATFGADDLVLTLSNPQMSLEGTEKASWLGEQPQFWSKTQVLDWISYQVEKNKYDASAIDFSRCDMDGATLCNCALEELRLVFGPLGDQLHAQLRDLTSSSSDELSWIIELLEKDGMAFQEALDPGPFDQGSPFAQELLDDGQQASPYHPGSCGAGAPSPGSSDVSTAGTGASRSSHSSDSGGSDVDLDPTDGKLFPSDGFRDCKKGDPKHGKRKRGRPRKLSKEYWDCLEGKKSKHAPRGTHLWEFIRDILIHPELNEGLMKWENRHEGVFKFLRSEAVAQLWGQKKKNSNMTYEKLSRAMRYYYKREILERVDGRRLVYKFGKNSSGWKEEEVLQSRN
Method in brief: as §1

ETV1 = ETV1 (Homo sapiens, UniProt P50549 1-477)
ETV1, sequence (P50549 whole entry): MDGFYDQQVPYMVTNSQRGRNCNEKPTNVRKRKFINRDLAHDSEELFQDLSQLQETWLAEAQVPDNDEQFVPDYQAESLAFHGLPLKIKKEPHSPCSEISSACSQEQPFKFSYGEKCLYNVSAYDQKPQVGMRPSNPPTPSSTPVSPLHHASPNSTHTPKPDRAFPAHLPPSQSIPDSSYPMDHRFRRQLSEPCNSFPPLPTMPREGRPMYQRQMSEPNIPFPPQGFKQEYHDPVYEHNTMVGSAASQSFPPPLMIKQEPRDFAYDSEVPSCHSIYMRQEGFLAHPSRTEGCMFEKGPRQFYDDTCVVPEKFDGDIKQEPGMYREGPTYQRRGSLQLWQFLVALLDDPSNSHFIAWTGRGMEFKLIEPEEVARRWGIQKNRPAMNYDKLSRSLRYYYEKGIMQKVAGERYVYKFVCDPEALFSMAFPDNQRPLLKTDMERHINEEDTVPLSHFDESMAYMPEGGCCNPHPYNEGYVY
Method in brief: as §1

ERG = target: T11, ERG (Homo sapiens, UniProt P11308 1-479)
T11 sequence: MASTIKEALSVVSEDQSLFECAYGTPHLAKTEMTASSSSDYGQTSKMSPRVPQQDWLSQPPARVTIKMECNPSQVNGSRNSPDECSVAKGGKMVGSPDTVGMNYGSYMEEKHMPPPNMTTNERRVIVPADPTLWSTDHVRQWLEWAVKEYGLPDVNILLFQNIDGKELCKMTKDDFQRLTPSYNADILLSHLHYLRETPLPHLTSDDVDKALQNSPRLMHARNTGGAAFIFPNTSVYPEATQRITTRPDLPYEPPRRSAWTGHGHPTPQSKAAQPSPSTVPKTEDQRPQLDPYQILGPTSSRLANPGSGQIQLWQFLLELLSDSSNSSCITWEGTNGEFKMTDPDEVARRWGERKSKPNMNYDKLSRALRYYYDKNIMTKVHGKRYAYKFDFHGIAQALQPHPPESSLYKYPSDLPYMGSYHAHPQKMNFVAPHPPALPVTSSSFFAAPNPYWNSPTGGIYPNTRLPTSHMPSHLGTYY
Method in brief: as §1

| Sequence | binding signal (FLI1) | binding signal (ELK1) | binding signal (GABPA) | binding signal (ELF1) | binding signal (EHF) | binding signal (SPI1) | binding signal (SPIB) | binding signal (ELK3) | binding signal (FEV) | binding signal (ETV5) | binding signal (SPIC) | binding signal (ELF4) | binding signal (ELK4) | binding signal (ETV2) | binding signal (ELF3) | binding signal (ETV1) | binding signal (ERG) |
| --- | --- | --- | --- | --- | --- | --- | --- | --- | --- | --- | --- | --- | --- | --- | --- | --- | --- |
| GTAGCA | 1.03 fold enrichment (6-mer frequency, TF over GST control) | 1.1 fold enrichment (6-mer frequency, TF over GST control) | 1.15 fold enrichment (6-mer frequency, TF over GST control) | 1.16 fold enrichment (6-mer frequency, TF over GST control) | 1.1 fold enrichment (6-mer frequency, TF over GST control) | 1.08 fold enrichment (6-mer frequency, TF over GST control) | 1.03 fold enrichment (6-mer frequency, TF over GST control) | 1.11 fold enrichment (6-mer frequency, TF over GST control) | 1.07 fold enrichment (6-mer frequency, TF over GST control) | 1.13 fold enrichment (6-mer frequency, TF over GST control) | 1.16 fold enrichment (6-mer frequency, TF over GST control) | 1.07 fold enrichment (6-mer frequency, TF over GST control) | 1.06 fold enrichment (6-mer frequency, TF over GST control) | 1.11 fold enrichment (6-mer frequency, TF over GST control) | 1.01 fold enrichment (6-mer frequency, TF over GST control) | 1.11 fold enrichment (6-mer frequency, TF over GST control) |  |
| CTCAGG | 1.08 fold enrichment (6-mer frequency, TF over GST control) | 1.13 fold enrichment (6-mer frequency, TF over GST control) | 1.02 fold enrichment (6-mer frequency, TF over GST control) | 1.08 fold enrichment (6-mer frequency, TF over GST control) |  |  | 1.11 fold enrichment (6-mer frequency, TF over GST control) | 1.07 fold enrichment (6-mer frequency, TF over GST control) | 1.09 fold enrichment (6-mer frequency, TF over GST control) | 1.06 fold enrichment (6-mer frequency, TF over GST control) | 1.06 fold enrichment (6-mer frequency, TF over GST control) | 1.07 fold enrichment (6-mer frequency, TF over GST control) | 1.05 fold enrichment (6-mer frequency, TF over GST control) | 1.12 fold enrichment (6-mer frequency, TF over GST control) | 1.15 fold enrichment (6-mer frequency, TF over GST control) |  | 1.1 fold enrichment (6-mer frequency, TF over GST control) |
